Here are results for 30 compounds from PubChem BioAssay (Tox21).

Values joined by “and” are separate entries in the source; they are usually repeats but may differ in a detail not shown here. Identical values can stand only once. Inconclusive results are not listed. Where a call stands in place of a potency, no number is given. Some compounds were tested as several samples or in several runs, with calls that do not always agree. Active and inactive are the calls of the source. Unless noted, calls follow the shape of the dose curve; as a rule, active = well fitted cell-killing curve with a large enough effect in the repeat runs; inconclusive = weak or mixed curves, or effect the other way; inactive = flat fitted curve, though single readings scatter.

Sequence of Estrogen receptor beta (Homo sapiens) (Q92731 whole entry, looked up): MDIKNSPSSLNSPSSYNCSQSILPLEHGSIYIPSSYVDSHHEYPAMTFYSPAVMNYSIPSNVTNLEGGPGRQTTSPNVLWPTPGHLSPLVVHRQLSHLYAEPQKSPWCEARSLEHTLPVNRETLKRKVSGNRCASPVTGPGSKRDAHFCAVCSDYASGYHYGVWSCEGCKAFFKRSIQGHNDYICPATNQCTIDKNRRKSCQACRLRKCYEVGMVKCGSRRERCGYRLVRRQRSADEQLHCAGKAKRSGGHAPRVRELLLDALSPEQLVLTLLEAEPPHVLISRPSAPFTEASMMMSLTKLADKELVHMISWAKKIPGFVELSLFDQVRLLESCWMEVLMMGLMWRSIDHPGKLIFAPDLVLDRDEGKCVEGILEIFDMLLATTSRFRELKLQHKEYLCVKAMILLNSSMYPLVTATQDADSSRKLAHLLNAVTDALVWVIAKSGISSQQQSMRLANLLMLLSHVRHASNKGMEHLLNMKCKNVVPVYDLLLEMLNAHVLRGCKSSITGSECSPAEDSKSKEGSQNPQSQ

System in one test: not listed separately
Kind of test: qHTS assay to identify small molecule antagonists of the sonic hedgehog signaling (Shh) pathway (AID 1259369; calls by dose curve; also: nearly all actives have a fitted effect of over 45% in size; also: potency is read from the fitted curve at half-maximal effect). Conditions: NIH/3T3 Gli1-Luc reporter, Shh antagonist, luminescence 24 h; series mostly up to 92.4 µM; activity change, negative = inhibition: at the top concentration. The method in brief:
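NIH/3T3-derived 3T3Gli1-Luc cells with stably integrated Gli1-Luc reporter were preincubated 4hr at 37 C, then given compounds in DMSO plus Shh conditioned medium and incubated 24hr. Firefly luciferase luminescence read after 30min reagent at room temperature.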
(In general: Quantitative high-throughput screening tests each substance at several concentrations.)
On to `COC(=O)C1CCC(C(=O)OC)CC1` (configuration not stated), for which the Potency entry is “inactive”.
On the same count and under the same terms, to `CCCCCCCCCCCCCCCCCC(=O)OCC(O)CO` (configuration not stated) belongs “inactive”; to `CCCCOC(=O)CCCCCCCCC(=O)OCCCC`, “inactive”; to `O=C(O)CN(CC(=O)O)CC(=O)O`, “inactive”.
Same read-out and setting: to `O=C(O)CCCCC1CCSS1` (configuration not stated) belongs “inactive”.
With `NC(N)=NC(N)=NCCc1ccccc1`, the “activity change, negative = inhibition” value is -22.1% (inactive).
For `CC(=O)/C=C/C1=C(C)CCCC1(C)C`, the Potency result was “inactive and 61.1 µM (active)”.
The same measure, in the same setting: to `Cc1c(N(C)C)c(=O)n(-c2ccccc2)n1C` belongs “inactive”; to `Cc1cnc(NC(=O)C2=C(O)c3ccccc3S(=O)(=O)N2C)s1`, “inactive”.
Same read-out and setting: to `CN(C)C=O` belongs “inactive”.
On to `Cc1cccc2ccccc12`, for which the Potency result was “inactive”.
Still for that read-out and setting: to `C[C@]12C[C@H](O)[C@H]3[C@@H](CCC4=CC(=O)CC[C@@]43C)[C@@H]1CC[C@@H]2C(=O)CO` belongs 2.44 µM (active) and 344 nM (active) and 750 nM (active); to `Cc1ccc(O)c(-n2nc3ccccc3n2)c1`, 60.6 µM (active) and inactive; to `CC(C)(C)CC(C)(C)c1ccc(O)c(-n2nc3ccccc3n2)c1`, “inactive”.
Same read-out and setting: to `OCCCc1ccccc1` belongs “inactive”.

Another test addresses Estrogen receptor beta (Homo sapiens) (UniProt Q92731). Kind of test: qHTS assay to identify small molecule agonists of the estrogen receptor beta (ER-beta) signaling pathway (AID 1259377; active = well fitted activation curve with a large enough effect in the signal ratio in the repeat runs, not every such curve was filed as active; the % refers to the signal ratio). Conditions: ER-beta-UAS-bla HEK293T, beta-lactamase FRET ratio, 16 h; series mostly up to 92.4 µM; activation: at the top concentration. The method in brief: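 Read-out: beta-lactamase FRET fluorescence. Cell line: ER-beta-UAS-bla HEK293T in 2% charcoal-stripped FBS. Exposure: 16 hr at 37C. Substrate step: 2 h at room temperature.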
Turning to `COC(=O)C1CCC(C(=O)OC)CC1` (configuration not stated), the result was inactive.
Take `CCCCCCCCCCCCCCCCCC(=O)OCC(O)CO` (configuration not stated): the outcome was inactive.
With `CCCCOC(=O)CCCCCCCCC(=O)OCCCC`, the outcome was inactive.
Same read-out and setting: to `CCN1CCCC1=O` belongs “inactive”; to `O=C(O)CCCCC1CCSS1` (configuration not stated), “inactive”.
On to `COC1=CC(=O)C[C@@H](C)[C@]12Oc1c(Cl)c(OC)cc(OC)c1C2=O`, for which the result was inactive.
As for `NC(N)=NC(N)=NCCc1ccccc1`, the outcome was inactive.
For `COC(=O)c1ccc(O)cc1`, the “activation” value is 6% (inactive).
As for `Oc1cccc(O)c1`, the “activation” value was -3.48% (inactive).
As for `CC1=NN(c2ccccc2)C(=O)C1`, the result was inactive.
The same measure, in the same setting: to `CC(C)(C)NCC(O)c1ccc(O)c(CO)c1` (configuration not stated) belongs “inactive”; to `Cc1c(N(C)C)c(=O)n(-c2ccccc2)n1C`, “inactive”; to `CC(=O)OC/C=C(C)/C=C/C=C(C)/C=C/C1=C(C)CCCC1(C)C`, “inactive”.
As to `Cc1cnc(NC(=O)C2=C(O)c3ccccc3S(=O)(=O)N2C)s1`, the outcome was inactive.
The same measure, in the same setting: to `C[C@]12C=CC(=O)C=C1CC[C@@H]1[C@@H]2C(=O)C[C@@]2(C)[C@H]1CC[C@]2(O)C(=O)CO` belongs “inactive”.
The same measure, in the same setting: to `CN(C)C=O` belongs “inactive”; to `C[C@]12C[C@H](O)[C@H]3[C@@H](CCC4=CC(=O)CC[C@@]43C)[C@@H]1CC[C@@H]2C(=O)CO`, “inactive”.
The same measure, in the same setting: to `CC(C)Cc1ccc(C(C)C(=O)O)cc1` (configuration not stated) belongs “inactive”.
For `Cc1ccc(O)c(-n2nc3ccccc3n2)c1`, the “activation” value was 1.63% [at 42.5 µM] (inactive).
Take `CC(C)(C)CC(C)(C)c1ccc(O)c(-n2nc3ccccc3n2)c1`: the result was inactive.
The same measure, in the same setting: to `C=C(C)OC(C)=O` belongs “inactive”.
In the case of `OCCCc1ccccc1`, the “activation” value is 3.62% (inactive).
Regarding `C=CCOC(=O)CC(C)C`, the result was inactive.

The target is the same in the next test. Kind of test: qHTS assay to identify small molecule antagonists of the estrogen receptor beta (ER-beta) signaling pathway (AID 1259378; active = well fitted inhibition curve with a large enough effect in the signal ratio in the repeat runs, not every such curve was filed as active; the % refers to the signal ratio; also: potency is read from the fitted curve at half-maximal effect). The following applies: ER-beta-UAS-bla HEK293T, beta-lactamase FRET ratio, 16 h; series mostly up to 92.4 µM; activity, negative = inhibition: at the top concentration. The essentials: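 ER-beta-UAS-bla HEK293T cells in 2% charcoal-stripped FBS medium treated with compound plus 1nM final 17-beta-estradiol for 16 hr at 37C. Beta-lactamase reporter read by FRET substrate fluorescence after 2 hours at room temperature.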
With `COC(=O)C1CCC(C(=O)OC)CC1` (configuration not stated), the Potency entry was “inactive”.
On to `CCCCCCCCCCCCCCCCCC(=O)OCC(O)CO` (configuration not stated), for which the Potency result was “inactive”.
For the compound `COC(=O)c1ccc(C=O)cc1`, the Potency result was “inactive”.
Regarding `CCCCOC(=O)CCCCCCCCC(=O)OCCCC`, the Potency result was “inactive”.
On the same count and under the same terms, to `CCN1CCCC1=O` belongs “inactive”; to `O=C(O)CCCCC1CCSS1` (configuration not stated), “inactive”.
As to `COC1=CC(=O)C[C@@H](C)[C@]12Oc1c(Cl)c(OC)cc(OC)c1C2=O`, the “activity, negative = inhibition” value is -12% [at 42.5 µM] (inactive).
Regarding `NC(N)=NC(N)=NCCc1ccccc1`, the Potency entry was “inactive”.
Same read-out and setting: to `COC(=O)c1ccc(O)cc1` belongs “inactive”; to `Oc1cccc(O)c1`, “inactive”.
Same read-out and setting: to `CC1=NN(c2ccccc2)C(=O)C1` belongs “inactive”; to `CC(C)(C)NCC(O)c1ccc(O)c(CO)c1` (configuration not stated), “inactive”.
Still for that read-out and setting: to `Cc1c(N(C)C)c(=O)n(-c2ccccc2)n1C` belongs “inactive”; to `CC(=O)OC/C=C(C)/C=C/C=C(C)/C=C/C1=C(C)CCCC1(C)C`, 54.5 µM (active); to `Cc1cnc(NC(=O)C2=C(O)c3ccccc3S(=O)(=O)N2C)s1`, “inactive”.
In the case of `C[C@]12C=CC(=O)C=C1CC[C@@H]1[C@@H]2C(=O)C[C@@]2(C)[C@H]1CC[C@]2(O)C(=O)CO`, the Potency entry was “inactive”.
On the same count and under the same terms, to `CN(C)C=O` belongs “inactive”; to `C[C@]12C[C@H](O)[C@H]3[C@@H](CCC4=CC(=O)CC[C@@]43C)[C@@H]1CC[C@@H]2C(=O)CO`, “inactive”; to `CC(C)Cc1ccc(C(C)C(=O)O)cc1` (configuration not stated), “inactive”.
For `Cc1ccc(O)c(-n2nc3ccccc3n2)c1`, the Potency entry was “inactive”.
Same read-out and setting: to `CC(C)(C)CC(C)(C)c1ccc(O)c(-n2nc3ccccc3n2)c1` belongs “inactive”; to `C=C(C)OC(C)=O`, “inactive”.
Turning to `OCCCc1ccccc1`, the “activity, negative = inhibition” value was 0.131% (inactive).
Turning to `C=CCOC(=O)CC(C)C`, the Potency entry is “inactive”.

System in another test: not listed separately
In words: qHTS assay to identify small molecule agonists of the androgen receptor (AR) signaling pathway in the presence of an antagonist - cell viability counter screen (AID 1259379). Also: nearly all actives have a fitted effect of over 25% in size. Also: potency is read from the fitted curve at half-maximal effect.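 As to activity change, negative = cytotoxicity: MDA-kb2 human breast cancer cells carrying an MMTV luciferase reporter.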 Conditions: MDA-kb2 viability, CellTiter-Fluor, 16 h; series mostly up to 92.4 µM; activity change, negative = cytotoxicity: at the top concentration. The essentials:
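MDA-kb2 human breast carcinoma cells (stable MMTV-luciferase, AR/GR responsive) were seeded 3,000 cells/well, pre-incubated 5 hr at 37C without CO2, then given 3.0uM nilutamide and compounds at 15 concentrations for 16 hr. Viability was read by CellTiter-Fluor fluorescence.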
For `N[C@@H](Cc1c[nH]c2ccc(O)cc12)C(=O)O`, the Potency result was “inactive”.
The same measure, in the same setting: to `COC(=O)C1CCC(C(=O)OC)CC1` (configuration not stated) belongs “inactive”.
Consider `CCCCCCCCCCCCCCCCCC(=O)OCC(O)CO` (configuration not stated), for which the Potency result is “inactive”.
Still for that read-out and setting: to `C/C=C/c1ccc(O)c(OC)c1` belongs “inactive”; to `COC(=O)c1ccc(C=O)cc1`, “inactive”.
On to `CCCCOC(=O)CCCCCCCCC(=O)OCCCC`, for which the Potency entry was “inactive”.
Same read-out and setting: to `O=C(O)CN(CC(=O)O)CC(=O)O` belongs “inactive”; to `CCN1CCCC1=O`, “inactive”; to `O=C(O)CCCCC1CCSS1` (configuration not stated), “inactive”.
In the case of `COC1=CC(=O)C[C@@H](C)[C@]12Oc1c(Cl)c(OC)cc(OC)c1C2=O`, the Potency result was “inactive”.
Same read-out and setting: to `NC(N)=NC(N)=NCCc1ccccc1` belongs 48.3 µM (active) and 54.5 µM (active) and 26.6 µM (active); to `COC(=O)c1ccc(O)cc1`, “inactive”; to `Oc1cccc(O)c1`, “inactive”.
On the same count and under the same terms, to `CC1=NN(c2ccccc2)C(=O)C1` belongs “inactive”; to `CC(=O)CCC(C)C`, “inactive”; to `CC(=O)/C=C/C1=C(C)CCCC1(C)C`, “inactive”.
Same read-out and setting: to `CC(C)(C)NCC(O)c1ccc(O)c(CO)c1` (configuration not stated) belongs “inactive”.
For `Cc1c(N(C)C)c(=O)n(-c2ccccc2)n1C`, the Potency result was “inactive”.
The same measure, in the same setting: to `CC(=O)OC/C=C(C)/C=C/C=C(C)/C=C/C1=C(C)CCCC1(C)C` belongs “inactive”.
Consider `Cc1cnc(NC(=O)C2=C(O)c3ccccc3S(=O)(=O)N2C)s1`, for which the “activity change, negative = cytotoxicity” value is -9.28% [at 42.5 µM] (inactive).
For the compound `C[C@]12C=CC(=O)C=C1CC[C@@H]1[C@@H]2C(=O)C[C@@]2(C)[C@H]1CC[C@]2(O)C(=O)CO`, the Potency entry is “inactive”.
As to `CN(C)C=O`, the Potency result was “inactive”.
The same measure, in the same setting: to `Cc1cccc2ccccc12` belongs “inactive”; to `C[C@]12C[C@H](O)[C@H]3[C@@H](CCC4=CC(=O)CC[C@@]43C)[C@@H]1CC[C@@H]2C(=O)CO`, “inactive”.
For `CC(C)Cc1ccc(C(C)C(=O)O)cc1` (configuration not stated), the Potency result is “inactive”.
The same measure, in the same setting: to `Cc1ccc(O)c(-n2nc3ccccc3n2)c1` belongs “inactive”; to `CC(C)(C)CC(C)(C)c1ccc(O)c(-n2nc3ccccc3n2)c1`, “inactive”.
On the same count and under the same terms, to `C=C(C)OC(C)=O` belongs “inactive”; to `OCCCc1ccccc1`, “inactive”; to `C=CCOC(=O)CC(C)C`, “inactive”.
